Among the test systems are AAK1; ABL1-nonphosphorylated; ABL1-phosphorylated; ABL2; ACVR1B; ACVR1; ACVR2A; ACVR2B; ACVRL1; ADCK4; AKT1; AKT2; AKT3; ALK; ANKK1.
What all share (conditions): concentration: 1 μM, replicates: in singlicate; n = 1
A further assay concerns T1, ADCK3.
T1 construct: gene CABC1

The next assay relates to T2, AMPK-alpha1.
T2 construct: gene PRKAA1

The test system of another assay is T3, AMPK-alpha2.
T3 construct: gene PRKAA2

The next assay has as its system T4, ARK5.
T4 construct: gene NUAK1

Another assay deals with T5, ASK1.
T5 construct: gene MAP3K5
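Also: KINOMEscan kinase panel screen.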

Consider `CS(=O)(=O)c1cccc(CNc2nc(Nc3ccc4c(c3)CCC(=O)N4)ncc2C(F)(F)F)c1`, for which the “%Inh” value in the assay on AAK1 amounted to 21%; in the assay on ABL1-nonphosphorylated, 54%; with ABL1-phosphorylated, 16%; with ABL2 it was 0%; in the assay with ACVR1B it was 0%; with ACVR1, 0%. For the same compound, the “%Inh” value came to 0% in the assay on ACVR2A; 0% with ACVR2B; 0% with ACVRL1; 0% with ADCK3; 4% in the assay with ADCK4; 0% in the assay on AKT1. Moreover, the “%Inh” value in the assay on AKT2 is given as 0%; in the assay with AKT3, 0%; in the assay on ALK it was 0%; in the assay on AMPK-alpha1 it was 7%; in the assay on AMPK-alpha2, 0%; in the assay with ANKK1 it was 3%. Moreover, the results for the “%Inh” value in the assay with ARK5 and in the assay on ASK1 were 86% and 0%, respectively.
As for `CN(C)CCOc1ccc(-c2cc(-c3ccc(Cl)c(O)c3)c(-c3ccncc3)[nH]2)cc1.Cl.Cl` [SB-684387], the “%Inh” value with AAK1 is 0%; in the assay with ABL1-nonphosphorylated, 50%; in the assay with ABL1-phosphorylated, 59%; in the assay on ABL2, 34%; with ACVR1B it was 90.5%; in the assay with ACVR1, 31%. For the same compound, the “%Inh” value in the assay on ACVR2A was determined as 0%; in the assay with ACVR2B, 51%; in the assay on ACVRL1, 0%; with ADCK3, 33%; with ADCK4, 21%; with AKT1 it was 0%. Further, the “%Inh” value with AKT2 is given as 0%; in the assay with AKT3, 55%; with ALK it was 18%; with AMPK-alpha1, 0%; in the assay on AMPK-alpha2, 11%; with ANKK1 it was 8%. Besides, the “%Inh” value in the assay on ARK5 is recorded as 1%; in the assay on ASK1, 15%.
Consider `COc1cccc(NC(=O)NCCNc2ccnc(Nc3ccc(F)cc3)n2)c1` [GSK1379879], for which the “%Inh” value with AAK1 amounted to 0%; in the assay with ABL1-nonphosphorylated, 0%; in the assay on ABL1-phosphorylated, 0%; with ABL2, 6%; in the assay with ACVR1B it was 0%; in the assay with ACVR1 it was 0%. The “%Inh” value is given as 0% in the assay on ACVR2A; 0% with ACVR2B; 0% in the assay on ACVRL1; 14% in the assay on ADCK3; 41% with ADCK4; 0% in the assay with AKT1. Also, the “%Inh” value in the assay with AKT2 amounted to 0%; with AKT3 it was 0%; in the assay on ALK, 36%; in the assay with AMPK-alpha1, 0%; in the assay on AMPK-alpha2, 0%; with ANKK1 it was 14%. Moreover, the “%Inh” value with ARK5 turned out to be 16%; in the assay with ASK1, 20%.
For `CN(C)CCNS(=O)(=O)c1ccc(-c2ccnc3[nH]ccc23)cc1` [GSK977620], the “%Inh” value with AAK1 turned out to be 21%; in the assay with ABL1-nonphosphorylated it was 0%; with ABL1-phosphorylated, 0%; in the assay on ABL2 it was 8%; in the assay with ACVR1B, 6%; in the assay with ACVR1 it was 0%. The “%Inh” value in the assay on ACVR2A is 0%; in the assay with ACVR2B, 0%; in the assay with ACVRL1, 0%; in the assay with ADCK3, 10%; with ADCK4, 0%; in the assay with AKT1, 57%. Besides, the “%Inh” value was found to be 18% in the assay on AKT2; 75% with AKT3; 50% with ALK; 53% in the assay with AMPK-alpha1; 43% in the assay with AMPK-alpha2; 0% in the assay with ANKK1. In addition, the “%Inh” value turned out to be 39% in the assay with ARK5 and 0% in the assay on ASK1.
For the compound `COc1cccc2c(-c3ccncc3)c(-c3ccc(F)cc3)nn12` [GW468513], the “%Inh” value in the assay with AAK1 was determined as 10%; with ABL1-nonphosphorylated, 0%; with ABL1-phosphorylated, 0%; in the assay on ABL2 it was 5%; with ACVR1B it was 76%; with ACVR1 it was 31%. Moreover, the “%Inh” value turned out to be 0% in the assay with ACVR2A; 3% with ACVR2B; 3% in the assay on ACVRL1; 43% with ADCK3; 38% with ADCK4; 0% in the assay on AKT1. Further, the “%Inh” value in the assay with AKT2 was determined as 34%; in the assay on AKT3, 5%; in the assay with ALK it was 27%; in the assay with AMPK-alpha1, 0%; in the assay with AMPK-alpha2, 18%; in the assay with ANKK1, 11%. For the same compound, the results for the “%Inh” value in the assay on ARK5 and in the assay on ASK1 were 19% and 0%, respectively.
As for `CN(C)c1ncnc2nc[nH]c12` [SKF-31736], the “%Inh” value worked out at 30% with AAK1; 38% in the assay with ABL1-nonphosphorylated; 27% in the assay on ABL1-phosphorylated; 0% with ABL2; 0% in the assay with ACVR1B; 1% in the assay on ACVR1. The “%Inh” value in the assay with ACVR2A stood at 0%; with ACVR2B, 0%; with ACVRL1, 0%; with ADCK3 it was 0%; in the assay on ADCK4 it was 19%; with AKT1 it was 0%. Besides, the “%Inh” value in the assay with AKT2, in the assay with AKT3, with ALK, in the assay on AMPK-alpha1, in the assay with AMPK-alpha2 and in the assay with ANKK1 was 0% each time. Also, the “%Inh” value with ARK5 and with ASK1 was 0% throughout.
Consider `c1ccc(Oc2ccc(Nc3ccnc4cc(-c5ccc(CN6CCCCC6)o5)ccc34)cc2)nc1` [GW567143], for which the “%Inh” value with AAK1 is on record as 0%; with ABL1-nonphosphorylated, 85%; with ABL1-phosphorylated it was 24%; in the assay on ABL2, 24%; with ACVR1B, 0%; with ACVR1 it was 0%. Moreover, the “%Inh” value with ACVR2A stood at 32%; in the assay with ACVR2B it was 0%; in the assay on ACVRL1, 0%; in the assay with ADCK3, 0%; with ADCK4, 8%; with AKT1, 0%. In addition, the “%Inh” value worked out at 14% in the assay with AKT2; 0% in the assay with AKT3; 26% with ALK; 0% with AMPK-alpha1; 0% in the assay on AMPK-alpha2; 9% with ANKK1. For the same compound, the “%Inh” value is recorded as 12% in the assay on ARK5 and 0% in the assay on ASK1.
Take `CCNc1nccc(-c2c(-c3ccc(F)cc3)ncn2C2CCN(C)CC2)n1`: the “%Inh” value with AAK1 is listed as 20%; in the assay with ABL1-nonphosphorylated, 30%; in the assay with ABL1-phosphorylated, 7%; in the assay on ABL2 it was 0%; with ACVR1B, 0%; in the assay on ACVR1, 0%. For the same compound, the “%Inh” value came out at 0% in the assay with ACVR2A; 0% in the assay with ACVR2B; 0% with ACVRL1; 12% in the assay on ADCK3; 8% in the assay on ADCK4; 4% in the assay with AKT1. The “%Inh” value in the assay on AKT2, in the assay on AKT3, in the assay with ALK, in the assay on AMPK-alpha1, with AMPK-alpha2 and in the assay on ANKK1 was 0% throughout. Also, the “%Inh” value in the assay on ARK5 came out at 0%; in the assay on ASK1, 15%.

The values above are taken from PMC5540273 (PLoS ONE, 2017).
